In PubChem BioAssay:
Where “and” joins values, the source holds several entries; their conditions need not be identical. Equal entries are not always repeated. Calls of active or inactive are those of the source. Unless noted, the rule behind the calls is not given here.

How the values were obtained:
[1] = compound effects on lung adenocarcinoma cell viability – A549, calcein-AM fluorescence, 48 h, basal, profiling panel (AID 1162); settings: higher = more signal; note: test concentration not given here
[2] = compound effects on differentiated 3T3-L1 adipocyte viability – cell-based, 3T3-L1 adipocytes, calcein-AM fluorescence, 48 h, basal, profiling panel (AID 1163); settings: 3T3-L1 adipocytes viability, higher = more signal; note: test concentration not given here
[3] = compound effects on hepatocellular carcinoma cell viability – HepG2, calcein-AM fluorescence, 48 h, basal, profiling panel (AID 1164); settings: higher = more signal; note: test concentration not given here
[4] = compound effects on multiple myeloma cell viability – MM1S, calcein-AM fluorescence, 48 h, basal, profiling panel (AID 1165); settings: higher = more signal;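 note: viability of MM1S multiple myeloma cells under basal unstimulated conditions; test concentration not given here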
[5] = calcein-AM signal in unstimulated myeloma cells – cell-based, calcein-AM fluorescence, 48 h, PK04 Diversity Set, profiling panel (AID 1166); settings: RPMI8226 myeloma viability, higher = more signal;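 note: cells grown under basal conditions without added stimulus; test concentration not given here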
[6] = JC-1 mitochondrial signal, unstimulated HepG2 cells – cell-based, JC-1 fluorescence, 24 h, 100 nL compound, profiling panel (AID 1167); settings: HepG2 mitochondrial potential, higher = more signal; note: test concentration not given here
[7] = JC-1 mitochondrial signal, unstimulated adipocytes – cell-based, JC-1 fluorescence, 3T3-L1 adipocytes, 24 h, 100 nL compound, profiling panel (AID 1168); settings: JC-1 mitochondrial fluorescence, higher = more signal, called active from +8 up or from −8 down; note: test concentration not given here
[8] = JC-1 mitochondrial signal, unstimulated myeloma cells – cell-based, JC-1 fluorescence, RPMI8226, 24 h, 100 nL compound, profiling panel (AID 1169); settings: JC-1 mitochondrial potential fluorescence, higher = more signal; note: test concentration not given here
[9] = JC-1 mitochondrial signal, unstimulated MM1S myeloma – cell-based, JC-1 fluorescence, 24 h, 100 nL compound, profiling panel (AID 1170); settings: MM1S mitochondrial potential, higher = more signal; note: test concentration not given here
[10] = resazurin metabolic signal in A549 cells – cell-based, resazurin fluorescence, 24 h, PK04 Diversity Set, profiling panel (AID 1171); settings: A549 viability, higher = more signal, called active from +8 up or from −8 down; note: test concentration not given here
[11] = resazurin metabolic signal in HepG2 cells – cell-based, resazurin fluorescence, 24 h, PK04 Diversity Set, profiling panel (AID 1172); settings: HepG2 viability, higher = more signal; note: test concentration not given here
[12] = budding yeast growth changes without added modifier – OD600, strain BY4716, 24 h, basal condition, primary screen (AID 1173); settings: S. cerevisiae BY4716 growth, OD600, 24 h; higher = more signal, called active from +8 up or from −8 down
[13] = viability profiling in MM1S myeloma cells – cell-based, resazurin fluorescence, basal, 24 h, PK04 Diversity Set, profiling panel (AID 1174); settings: higher = more signal, called active from +8 up or from −8 down; note: test concentration not given here
[14] = biological target: Dihydroorotate dehydrogenase (quinone), mitochondrial (Plasmodium falciparum (isolate 3D7)) (UniProt Q08210); assay: inhibition of P. falciparum DHODH – biochemical, C-terminal His tag, absorbance 600 nm, primary screen (AID 1175); settings: PfDHODH enzyme, DCIP absorbance 600 nm; higher = more signal, called active from +8 up or from −8 down;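 note: recombinant parasite enzyme with a five histidine tag at its C terminus; test concentration not given here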
[15] = inhibition of PAO1 biofilm formation – strain PAO1, LB-PBS medium, absorbance 600 nm, primary screen (AID 1176); note: test concentration not given here; settings: P. aeruginosa PAO1 growth/biofilm, A600, 12 h; higher = more signal
[16] = growth modulation of vineyard yeast isolate – strain RM11-1a, OD600, basal, 24 h, primary screen (AID 1177);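 note: cultures grown under basal conditions with no added stressor; test concentration not given here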; settings: S. cerevisiae RM11-1a growth, OD600, 24 h; higher = more signal, called active from +8 up or from −8 down
[17] = growth of efflux-deficient E. coli DRC39 – strain DRC39, OD650, 24 h, E. coli filamentation inducers, primary screen (AID 1178);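 note: growth measured as culture turbidity by optical density at 650 nm; test concentration not given here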; settings: E. coli DRC39 acrAB, higher = more signal, called active from +8 up or from −8 down
[18] = growth of efflux-deficient E. coli DRC39 – strain DRC39, OD650, 48 h, E. coli filamentation inducers, primary screen (AID 1179);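 note: screen aims at cell division blockers that make cells filament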; settings: E. coli DRC39 delta-acrAB growth, higher = more signal, called active from +8 up or from −8 down
[19] = viability profiling in RPMI8226 myeloma cells – cell-based, resazurin fluorescence, basal, 24 h, PK04 Diversity Set, profiling panel (AID 1180); settings: higher = more signal;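 note: RPMI8826 multiple myeloma cell line at 5000 cells per well; test concentration not given here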
[20] = biological target: E3 ubiquitin-protein ligase XIAP (Homo sapiens) (UniProt P98170); assay: small molecules binding XIAP protein – biophysical, small-molecule microarray, fluorescence 635 nm, primary screen (AID 1181); settings: higher = more signal;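 note: score merges 667 nm emission and signal to noise over triplicate slides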
Chain of E3 ubiquitin-protein ligase XIAP (Homo sapiens) (P98170 whole entry, looked up): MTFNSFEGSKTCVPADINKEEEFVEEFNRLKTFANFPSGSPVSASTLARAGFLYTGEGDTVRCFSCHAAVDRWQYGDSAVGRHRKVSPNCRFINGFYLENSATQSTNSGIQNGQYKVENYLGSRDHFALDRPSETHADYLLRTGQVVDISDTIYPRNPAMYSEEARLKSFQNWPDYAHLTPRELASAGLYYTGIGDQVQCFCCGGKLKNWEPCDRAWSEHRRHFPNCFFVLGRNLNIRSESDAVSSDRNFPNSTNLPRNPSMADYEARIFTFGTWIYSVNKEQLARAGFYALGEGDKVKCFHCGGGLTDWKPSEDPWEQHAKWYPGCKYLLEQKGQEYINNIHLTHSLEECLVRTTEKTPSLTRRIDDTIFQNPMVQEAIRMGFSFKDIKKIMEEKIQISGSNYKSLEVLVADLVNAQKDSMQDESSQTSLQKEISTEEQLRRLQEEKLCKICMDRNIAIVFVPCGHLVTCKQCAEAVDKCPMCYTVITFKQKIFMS

Chain of Dihydroorotate dehydrogenase (quinone), mitochondrial (Plasmodium falciparum (isolate 3D7)) (Q08210 whole entry, looked up): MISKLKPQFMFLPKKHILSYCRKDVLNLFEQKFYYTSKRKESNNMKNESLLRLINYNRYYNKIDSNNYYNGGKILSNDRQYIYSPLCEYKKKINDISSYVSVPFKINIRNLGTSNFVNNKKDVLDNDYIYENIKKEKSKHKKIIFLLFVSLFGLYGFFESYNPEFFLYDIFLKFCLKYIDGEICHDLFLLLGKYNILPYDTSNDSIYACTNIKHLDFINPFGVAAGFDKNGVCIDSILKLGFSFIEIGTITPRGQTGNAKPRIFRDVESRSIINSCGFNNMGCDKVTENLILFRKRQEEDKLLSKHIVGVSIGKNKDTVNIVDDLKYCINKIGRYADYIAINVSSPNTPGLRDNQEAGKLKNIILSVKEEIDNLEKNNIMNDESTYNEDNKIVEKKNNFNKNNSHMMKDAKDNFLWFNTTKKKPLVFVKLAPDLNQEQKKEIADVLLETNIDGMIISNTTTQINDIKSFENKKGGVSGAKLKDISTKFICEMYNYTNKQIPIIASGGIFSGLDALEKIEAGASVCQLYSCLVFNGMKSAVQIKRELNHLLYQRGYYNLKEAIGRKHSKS

For `CC(CO)N1C(=O)[C@@H]2C3C(=O)OCCC=C[C@H]3OC23C=CCN(c2ccc(Cl)cc2)C(=O)[C@@H]13` (stereo not given in full), the z-score [1] was 0.112 and -0.123, the z-score [2] was 0.194 and 0.458 and the z-score [3] was 0.47 and 1.07. The z-score [4] was -0.725 and -0.182, the z-score [5] was 0.622 and -0.222 and the z-score [6] was 0.242 and 0.0111. For the same compound, the z-score [7] was 0.518 (inactive) and -0.689 (inactive), the z-score [8] was 0.0601 and -0.811 and the z-score [9] was 0.936 and -0.274. The z-score [10] was 0.189 (inactive) and 0.557 (inactive), the z-score [11] was -0.445 and 0.702 and the z-score [12] was 0.604 (inactive) and -0.219 (inactive). The z-score [13] was -0.0472 (inactive) and -0.544 (inactive), the composite z-score [14] was -1.16 (inactive) and -1.13 (inactive) and the z-score [15] was -0.497 (inactive) and -0.167 (inactive). For the same compound, the z-score [16] was 1.43 (inactive) and -0.727 (inactive), the z-score [17] was 0.519 (inactive) and -0.342 (inactive) and the z-score [18] was 0.399 (inactive) and -0.538 (inactive). The z-score [19] was 0.23 and -0.131 and the composite z-score [20] was 0.269 and -0.0172.

Compound `COC(=O)[C@H](C)NC(=O)CCC1CC(OC(=O)NCCc2ccc(F)cc2)CC2(CCCC(COC(=O)NCCCN3CCCC3=O)O2)O1` (stereo not given in full) has a z-score [1] of -0.48, a z-score [2] of 1.06 and a z-score [3] of -1.32. It also gave a z-score [4] of -0.901, a z-score [5] of -1.78 and a z-score [6] of -0.197. The z-score [7] was 0.0783 (inactive), the z-score [8] was -0.405 and the z-score [9] was 0.0394. The z-score [10] was 0.209 (inactive), the z-score [11] was -0.704 and the z-score [12] was -0.343 (inactive). The z-score [13] was 0.951 (inactive), the composite z-score [14] was 0.322 (inactive) and the z-score [15] was -0.977 (inactive). The z-score [16] was 0.492 (inactive), the z-score [17] was -0.441 (inactive) and the z-score [18] was -0.367 (inactive). It also gave a z-score [19] of 0.315 and a composite z-score [20] of -0.283.

In the case of `CCC[C@@H]1C[C@@]1(CCC)[C@@H](NC(=O)c1ccc(-c2ccccc2)cc1)c1cccc(Cl)c1`, the z-score [1] is reported as -2.26 and 0.247, the z-score [2] is reported as -0.882 and -0.867 and the z-score [3] is reported as -2.12 and 1.52. The z-score [4] was -2.16 and -0.143, the z-score [5] was -2.94 and -1.06 and the z-score [6] was -0.93 and 2.74. For the same compound, the z-score [7] was -0.723 (inactive) and 0.883 (inactive), the z-score [8] was -0.256 and 0.137 and the z-score [9] was -0.647 and -1.16. The z-score [10] was 2.06 (inactive) and 0.608 (inactive), the z-score [11] was 0.791 and 0.395 and the z-score [12] was 0.0143 (inactive) and 1.49 (inactive). For the same compound, the z-score [13] was -0.0393 (inactive) and -0.312 (inactive), the composite z-score [14] was -0.824 (inactive) and 0.499 (inactive) and the z-score [15] was 1 (inactive) and 0.343 (inactive). For the same compound, the z-score [16] was 0.38 (inactive) and 1.47 (inactive), the z-score [17] was -0.505 (inactive) and -0.336 (inactive) and the z-score [18] was -0.61 (inactive) and -0.0929 (inactive). For the same compound, the z-score [19] was 0.889 and -0.275 and the composite z-score [20] was -0.0305 and 0.0623.

For `COC(=O)C1=C(C)N(Cc2ccccc2)C2=C(C(C)=O)[C@H](c3ccccc3)[C@@](O)(C(=O)OC)C(=O)N2[C@@H]1c1ccccc1`, the z-score [1] was 1.73 and 0.919, the z-score [2] was -0.0798 and 0.56 and the z-score [3] was 0.954 and 0.364. For the same compound, the z-score [4] was 0.592 and 0.378, the z-score [5] was 0.604 and 0.984 and the z-score [6] was 3.1 and 0.826. For the same compound, the z-score [7] was -1.09 (inactive) and 2.47 (inactive), the z-score [8] was -0.938 and -0.592 and the z-score [9] was -0.444 and 0.924. The z-score [10] was 1.78 (inactive) and 0.197 (inactive), the z-score [11] was 1.38 and 0.559 and the z-score [12] was -2.41 (inactive) and -3.21 (inactive). The z-score [13] was 1.07 (inactive) and 0.983 (inactive), the composite z-score [14] was 0.523 (inactive) and -1.82 (inactive) and the z-score [15] was 1.08 (inactive). The z-score [16] was -0.107 (inactive) and -3.5 (inactive), the z-score [17] was 1.32 (inactive) and 0.552 (inactive) and the z-score [18] was 0.972 (inactive) and -1.35 (inactive). The z-score [19] was 1.27 and 0.0662 and the composite z-score [20] was 0.0177 and -0.244.

With `CC(CO)N1C(=O)[C@@H]2C3C(=O)OCCC=C[C@H]3OC23C=CCN(c2ccc4ccccc4c2)C(=O)[C@@H]13` (stereo not given in full) the z-score [1] was -0.288 and -0.0156, the z-score [2] was 0.0371 and -0.217 and the z-score [3] was -0.463 and -0.565. The z-score [4] was 0.0923 and 1.01, the z-score [5] was -0.526 and -0.237 and the z-score [6] was -0.0969 and -0.0971. The z-score [7] was -0.684 (inactive) and -1.28 (inactive), the z-score [8] was -0.904 and 0.195 and the z-score [9] was 0.238 and 0.275. The z-score [10] was -0.124 (inactive) and 0.0409 (inactive), the z-score [11] was -0.406 and 0.0336 and the z-score [12] was 0.425 (inactive) and -0.0343 (inactive). The z-score [13] was -0.832 (inactive) and -0.602 (inactive), the composite z-score [14] was -5.1 (inactive) and -0.281 (inactive) and the z-score [15] was -0.0837 (inactive) and -0.649 (inactive). The z-score [16] was 1.44 (inactive) and -0.636 (inactive), the z-score [17] was -0.881 (inactive) and -0.593 (inactive) and the z-score [18] was -0.987 (inactive) and -0.714 (inactive). The z-score [19] was -0.406 and -0.233 and the composite z-score [20] was 0.172 and 0.232.

`CC(C)C(=O)N[C@@H]1CCCN1C(=O)C=Cc1ccccc1` showed a z-score [1] of 0.516, a z-score [2] of 0.709 and a z-score [3] of 0.546. It also gave a z-score [4] of 0.391, a z-score [5] of -0.463 and a z-score [6] of -0.201. For the same compound, the z-score [7] was -0.481 (inactive), the z-score [8] was 0.119 and the z-score [9] was 0.304. For the same compound, the z-score [10] was -0.123 (inactive), the z-score [11] was -0.0786 and the z-score [12] was -1.17 (inactive). For the same compound, the z-score [13] was -0.0492 (inactive), the composite z-score [14] was -1.3 (inactive) and the z-score [15] was 0.286 (inactive). The z-score [16] was -1.19 (inactive), the z-score [17] was 0.595 (inactive) and the z-score [18] was -0.0803 (inactive). It also gave a z-score [19] of 0.227 and a composite z-score [20] of -0.113.

For `CCOC(=O)c1ccc(NC(=O)O[C@H]2[C@H](OC(=O)Nc3ccccc3)[C@@H](OC(=O)Nc3ccccc3)[C@@H](OC)O[C@@H]2CO)cc1`, the z-score [1] was -1 and -2.09, the z-score [2] was 1.79 and 1.14 and the z-score [3] was -1.92 and -2.54. For the same compound, the z-score [4] was -1.83 and -2.21, the z-score [5] was -1.56 and -2.49 and the z-score [6] was -1.05 and -0.323. The z-score [7] was 2.13 (inactive) and 0.661 (inactive), the z-score [8] was -0.464 and -0.37 and the z-score [9] was -0.447 and -0.575. For the same compound, the z-score [10] was -3.35 (inactive) and -3.84 (inactive), the z-score [11] was -1.97 and -1.75 and the z-score [12] was 2.09 (inactive) and 0.61 (inactive). The z-score [13] was -2.14 (inactive) and -3.07 (inactive), the composite z-score [14] was 0.146 (inactive) and 0.755 (inactive) and the z-score [15] was 1.94 (inactive) and 1.5 (inactive). For the same compound, the z-score [16] was 2.51 (inactive) and 2.87 (inactive), the z-score [17] was 0.028 (inactive) and 0.188 (inactive) and the z-score [18] was -0.343 (inactive) and -0.714 (inactive). For the same compound, the z-score [19] was -1.82 and -1.87 and the composite z-score [20] was 0.39 and -0.146.
